Experiments:
[1] = target: RAC-alpha serine/threonine-protein kinase (Homo sapiens) (UniProt P31749); settings: at 0.1 µM
[2] = target: RAC-alpha serine/threonine-protein kinase (Homo sapiens) (UniProt P31749); settings: at 1 µM
[3] = target: RAC-beta serine/threonine-protein kinase (Homo sapiens) (UniProt P31751); settings: at 0.1 µM
[4] = target: RAC-beta serine/threonine-protein kinase (Homo sapiens) (UniProt P31751); settings: at 1 µM
[5] = target: RAC-gamma serine/threonine-protein kinase (Homo sapiens) (UniProt Q9Y243); settings: at 0.1 µM
[6] = target: RAC-gamma serine/threonine-protein kinase (Homo sapiens) (UniProt Q9Y243); settings: at 1 µM
[7] = target: G protein-coupled receptor kinase 6 (Homo sapiens) (UniProt P43250); settings: at 0.1 µM
[8] = target: G protein-coupled receptor kinase 6 (Homo sapiens) (UniProt P43250); settings: at 1 µM
[9] = target: T1, Rhodopsin kinase GRK7 (Homo sapiens) (UniProt Q8WTQ7); settings: at 0.1 µM
T1 sequence (whole entry): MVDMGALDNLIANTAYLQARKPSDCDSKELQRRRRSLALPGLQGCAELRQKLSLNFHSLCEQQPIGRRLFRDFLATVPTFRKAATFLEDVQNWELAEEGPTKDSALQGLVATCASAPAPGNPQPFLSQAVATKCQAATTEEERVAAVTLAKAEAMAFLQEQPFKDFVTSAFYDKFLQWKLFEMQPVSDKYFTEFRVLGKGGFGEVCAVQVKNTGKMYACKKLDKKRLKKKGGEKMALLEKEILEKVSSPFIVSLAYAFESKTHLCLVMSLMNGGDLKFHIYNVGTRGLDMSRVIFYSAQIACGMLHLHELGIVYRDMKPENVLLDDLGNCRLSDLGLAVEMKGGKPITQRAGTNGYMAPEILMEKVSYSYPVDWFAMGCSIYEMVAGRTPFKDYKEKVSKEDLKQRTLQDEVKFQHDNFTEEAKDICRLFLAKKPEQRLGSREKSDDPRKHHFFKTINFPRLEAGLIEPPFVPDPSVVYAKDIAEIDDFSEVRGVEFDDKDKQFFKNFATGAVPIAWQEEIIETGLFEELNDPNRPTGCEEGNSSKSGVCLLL

[10] = target: T1, Rhodopsin kinase GRK7 (Homo sapiens); settings: at 1 µM
[11] = target: Serine/threonine-protein kinase MRCK alpha (Homo sapiens) (UniProt Q5VT25); settings: at 0.1 µM
[12] = target: Serine/threonine-protein kinase MRCK alpha (Homo sapiens) (UniProt Q5VT25); settings: at 1 µM
[13] = target: Serine/threonine-protein kinase MRCK beta (Homo sapiens) (UniProt Q9Y5S2); settings: at 0.1 µM
[14] = target: Serine/threonine-protein kinase MRCK beta (Homo sapiens) (UniProt Q9Y5S2); settings: at 1 µM
[15] = target: Ribosomal protein S6 kinase alpha-5 (Homo sapiens) (UniProt O75582); settings: at 0.1 µM
[16] = target: Ribosomal protein S6 kinase alpha-5 (Homo sapiens) (UniProt O75582); settings: at 1 µM
[17] = target: Ribosomal protein S6 kinase alpha-4 (Homo sapiens) (UniProt O75676); settings: at 0.1 µM
[18] = target: Ribosomal protein S6 kinase alpha-4 (Homo sapiens) (UniProt O75676); settings: at 1 µM
[19] = target: Ribosomal protein S6 kinase beta-1 (Homo sapiens) (UniProt P23443); settings: at 0.1 µM
[20] = target: Ribosomal protein S6 kinase beta-1 (Homo sapiens) (UniProt P23443); settings: at 1 µM

Chain of RAC-beta serine/threonine-protein kinase (Homo sapiens) (P31751 whole entry): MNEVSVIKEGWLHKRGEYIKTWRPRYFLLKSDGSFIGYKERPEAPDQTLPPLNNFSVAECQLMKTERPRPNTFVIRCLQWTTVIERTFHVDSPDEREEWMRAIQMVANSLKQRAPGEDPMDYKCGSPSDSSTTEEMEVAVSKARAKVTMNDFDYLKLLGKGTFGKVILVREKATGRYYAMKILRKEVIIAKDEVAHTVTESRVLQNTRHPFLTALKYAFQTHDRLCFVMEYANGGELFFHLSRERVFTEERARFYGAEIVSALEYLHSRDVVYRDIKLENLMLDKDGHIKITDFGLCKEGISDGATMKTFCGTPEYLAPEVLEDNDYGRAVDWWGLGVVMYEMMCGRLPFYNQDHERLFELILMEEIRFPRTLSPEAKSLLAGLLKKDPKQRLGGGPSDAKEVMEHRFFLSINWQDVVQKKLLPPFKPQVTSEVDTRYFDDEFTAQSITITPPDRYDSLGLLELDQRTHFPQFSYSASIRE
Chain of RAC-gamma serine/threonine-protein kinase (Homo sapiens) (Q9Y243 whole entry): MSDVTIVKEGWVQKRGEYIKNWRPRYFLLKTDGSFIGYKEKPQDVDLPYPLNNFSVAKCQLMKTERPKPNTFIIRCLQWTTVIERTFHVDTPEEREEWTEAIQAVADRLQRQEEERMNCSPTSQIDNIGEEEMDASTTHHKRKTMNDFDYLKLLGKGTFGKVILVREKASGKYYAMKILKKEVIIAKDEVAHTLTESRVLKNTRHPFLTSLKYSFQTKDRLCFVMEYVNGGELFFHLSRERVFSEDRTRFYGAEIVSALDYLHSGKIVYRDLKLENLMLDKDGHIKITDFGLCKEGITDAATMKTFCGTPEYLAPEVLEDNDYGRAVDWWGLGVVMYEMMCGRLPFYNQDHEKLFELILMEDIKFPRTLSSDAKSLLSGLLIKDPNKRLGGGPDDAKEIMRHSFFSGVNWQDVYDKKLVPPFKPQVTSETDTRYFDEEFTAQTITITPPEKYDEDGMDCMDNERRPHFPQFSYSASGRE
Chain of RAC-alpha serine/threonine-protein kinase (Homo sapiens) (P31749 whole entry): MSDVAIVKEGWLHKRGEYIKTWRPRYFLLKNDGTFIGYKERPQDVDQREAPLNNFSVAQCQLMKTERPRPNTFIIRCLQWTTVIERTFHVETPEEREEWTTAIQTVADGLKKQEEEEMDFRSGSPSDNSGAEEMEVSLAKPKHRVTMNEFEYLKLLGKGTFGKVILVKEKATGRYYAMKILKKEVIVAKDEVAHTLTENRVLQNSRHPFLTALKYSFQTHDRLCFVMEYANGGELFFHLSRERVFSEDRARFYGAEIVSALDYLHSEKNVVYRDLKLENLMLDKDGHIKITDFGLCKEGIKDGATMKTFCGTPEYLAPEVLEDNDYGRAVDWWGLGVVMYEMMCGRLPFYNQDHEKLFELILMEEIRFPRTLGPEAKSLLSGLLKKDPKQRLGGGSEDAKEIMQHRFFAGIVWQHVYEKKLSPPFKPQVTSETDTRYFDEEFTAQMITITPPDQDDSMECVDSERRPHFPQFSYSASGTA
Chain of Ribosomal protein S6 kinase alpha-4 (Homo sapiens) (O75676 whole entry, looked up): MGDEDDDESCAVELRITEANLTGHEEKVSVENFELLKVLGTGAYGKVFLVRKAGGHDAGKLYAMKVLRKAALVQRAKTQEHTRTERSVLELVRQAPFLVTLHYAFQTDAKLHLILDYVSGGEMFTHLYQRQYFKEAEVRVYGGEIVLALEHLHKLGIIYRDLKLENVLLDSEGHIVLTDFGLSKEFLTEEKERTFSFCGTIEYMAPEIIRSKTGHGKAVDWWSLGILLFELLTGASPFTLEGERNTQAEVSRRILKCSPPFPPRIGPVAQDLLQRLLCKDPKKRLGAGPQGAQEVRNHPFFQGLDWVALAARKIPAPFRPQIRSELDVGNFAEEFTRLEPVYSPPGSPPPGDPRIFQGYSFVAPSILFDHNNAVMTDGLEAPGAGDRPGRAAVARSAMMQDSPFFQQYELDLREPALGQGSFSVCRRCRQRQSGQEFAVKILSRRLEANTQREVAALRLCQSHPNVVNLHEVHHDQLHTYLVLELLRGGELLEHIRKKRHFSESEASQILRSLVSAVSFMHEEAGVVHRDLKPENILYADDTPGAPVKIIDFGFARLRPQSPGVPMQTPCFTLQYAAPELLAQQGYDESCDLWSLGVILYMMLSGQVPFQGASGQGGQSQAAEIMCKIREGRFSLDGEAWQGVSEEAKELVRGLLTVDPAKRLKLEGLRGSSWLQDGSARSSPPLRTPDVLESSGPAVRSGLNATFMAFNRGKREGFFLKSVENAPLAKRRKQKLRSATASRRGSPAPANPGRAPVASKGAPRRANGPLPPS
Chain of Ribosomal protein S6 kinase beta-1 (Homo sapiens) (P23443 whole entry, looked up): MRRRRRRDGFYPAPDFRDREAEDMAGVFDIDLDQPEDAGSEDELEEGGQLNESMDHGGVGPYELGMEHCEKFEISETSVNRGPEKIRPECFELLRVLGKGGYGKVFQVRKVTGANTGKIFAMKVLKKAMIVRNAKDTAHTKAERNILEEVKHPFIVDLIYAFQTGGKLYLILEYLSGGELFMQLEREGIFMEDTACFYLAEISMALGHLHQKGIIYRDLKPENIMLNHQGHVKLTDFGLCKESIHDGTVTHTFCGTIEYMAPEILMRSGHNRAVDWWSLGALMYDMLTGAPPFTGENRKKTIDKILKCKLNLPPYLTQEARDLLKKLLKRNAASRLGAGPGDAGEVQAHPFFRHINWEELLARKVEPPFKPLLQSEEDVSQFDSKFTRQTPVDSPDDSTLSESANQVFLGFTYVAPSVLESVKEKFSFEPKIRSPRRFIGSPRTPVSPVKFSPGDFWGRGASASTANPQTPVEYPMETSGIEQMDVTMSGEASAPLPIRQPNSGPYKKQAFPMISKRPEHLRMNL
Chain of Ribosomal protein S6 kinase alpha-5 (Homo sapiens) (O75582 whole entry, looked up): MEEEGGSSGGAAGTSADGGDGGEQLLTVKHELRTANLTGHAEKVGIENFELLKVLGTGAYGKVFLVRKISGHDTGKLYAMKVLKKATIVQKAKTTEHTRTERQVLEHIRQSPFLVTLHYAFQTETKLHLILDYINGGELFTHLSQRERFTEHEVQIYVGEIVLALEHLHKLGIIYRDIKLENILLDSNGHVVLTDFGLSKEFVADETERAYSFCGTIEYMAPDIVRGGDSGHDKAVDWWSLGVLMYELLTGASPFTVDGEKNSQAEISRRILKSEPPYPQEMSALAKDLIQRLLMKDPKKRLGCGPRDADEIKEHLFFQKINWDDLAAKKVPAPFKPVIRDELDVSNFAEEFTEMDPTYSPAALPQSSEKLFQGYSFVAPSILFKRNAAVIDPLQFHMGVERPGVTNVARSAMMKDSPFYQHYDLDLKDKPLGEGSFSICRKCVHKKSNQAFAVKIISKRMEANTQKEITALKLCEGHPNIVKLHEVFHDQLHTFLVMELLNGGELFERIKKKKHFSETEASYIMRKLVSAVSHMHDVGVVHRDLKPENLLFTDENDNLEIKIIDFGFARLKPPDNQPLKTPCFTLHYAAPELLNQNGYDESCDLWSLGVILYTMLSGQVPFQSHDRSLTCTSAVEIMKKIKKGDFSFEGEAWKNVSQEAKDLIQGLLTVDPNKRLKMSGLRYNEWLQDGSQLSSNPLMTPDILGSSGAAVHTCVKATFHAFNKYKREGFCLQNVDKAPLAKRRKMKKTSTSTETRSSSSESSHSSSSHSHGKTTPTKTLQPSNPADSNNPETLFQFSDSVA
Chain of G protein-coupled receptor kinase 6 (Homo sapiens) (P43250 whole entry, looked up): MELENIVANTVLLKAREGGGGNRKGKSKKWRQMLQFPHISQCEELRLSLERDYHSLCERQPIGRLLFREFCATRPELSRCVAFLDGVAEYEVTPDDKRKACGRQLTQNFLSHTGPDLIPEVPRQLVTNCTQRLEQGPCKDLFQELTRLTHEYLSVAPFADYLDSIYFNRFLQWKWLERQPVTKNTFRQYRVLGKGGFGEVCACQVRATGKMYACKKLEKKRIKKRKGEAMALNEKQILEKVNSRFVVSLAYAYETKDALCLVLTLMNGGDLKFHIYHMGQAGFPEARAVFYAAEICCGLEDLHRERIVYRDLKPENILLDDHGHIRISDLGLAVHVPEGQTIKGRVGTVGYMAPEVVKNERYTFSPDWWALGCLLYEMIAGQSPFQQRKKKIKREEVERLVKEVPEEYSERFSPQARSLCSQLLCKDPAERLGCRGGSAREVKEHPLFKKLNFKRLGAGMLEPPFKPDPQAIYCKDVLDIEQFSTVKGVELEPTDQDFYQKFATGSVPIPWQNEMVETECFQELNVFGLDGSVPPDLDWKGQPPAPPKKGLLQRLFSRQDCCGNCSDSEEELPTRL

Compound: Clc1ccc(CNc2nccc(-c3cnn4ncccc34)n2)cc1
- inhibition [1]: 0.58%
- inhibition [2]: 0.44%
- inhibition [3]: 0.17%
- inhibition [4]: -0.27%
- inhibition [5]: 2.1%
- inhibition [6]: 1.14%
- inhibition [7]: 5.42%
- inhibition [8]: 1.78%
- inhibition [9]: 1.36%
- inhibition [10]: -5.11%
- inhibition [11]: 0%
- inhibition [12]: 2.46%
- inhibition [13]: -1.16%
- inhibition [14]: 0.3%
- inhibition [15]: 6.95%
- inhibition [16]: 7.87%
- inhibition [17]: 1.14%
- inhibition [18]: 1.71%
- inhibition [19]: 1.82%
- inhibition [20]: 2.04%

Compound: CNC(=O)c1cncc(/C=C/c2c(C)cccc2C)c1
- inhibition [1]: -2.43%
- inhibition [2]: -2.92%
- inhibition [3]: -3.43%
- inhibition [4]: -4.29%
- inhibition [5]: -2.01%
- inhibition [6]: -2.42%
- inhibition [7]: 4.6%
- inhibition [8]: -0.29%
- inhibition [9]: 1.47%
- inhibition [10]: -7.66%
- inhibition [11]: 1.09%
- inhibition [12]: 4.17%
- inhibition [13]: -0.27%
- inhibition [14]: -0.99%
- inhibition [15]: -1.22%
- inhibition [16]: -0.95%
- inhibition [17]: 1.35%
- inhibition [18]: 1.5%
- inhibition [19]: 2.04%
- inhibition [20]: 0.86%

Compound: CN(C)CCCNc1nccc(-c2c(-c3ccc(F)cc3)nn3cc(C(F)(F)F)ccc23)n1
- inhibition [1]: -2.46%
- inhibition [2]: -2.95%
- inhibition [3]: -2.07%
- inhibition [4]: -3.03%
- inhibition [5]: -2.14%
- inhibition [6]: -2.29%
- inhibition [7]: 0.16%
- inhibition [8]: -2.93%
- inhibition [9]: -0.49%
- inhibition [10]: -5.64%
- inhibition [11]: 0.46%
- inhibition [12]: 1.03%
- inhibition [13]: 0.48%
- inhibition [14]: 1.09%
- inhibition [15]: 1.3%
- inhibition [16]: 2.69%
- inhibition [17]: 1.95%
- inhibition [18]: 4.5%
- inhibition [19]: 2.93%
- inhibition [20]: 3.55%

Compound: COc1cc(C)c(N(C)C(=O)CN(C)C)cc1Nc1nc(Nc2cccc(F)c2C(N)=O)c2cc[nH]c2n1
- inhibition [1]: -1.91%
- inhibition [2]: -1.8%
- inhibition [3]: -3.1%
- inhibition [4]: -2.1%
- inhibition [5]: -2.47%
- inhibition [6]: -1.39%
- inhibition [7]: 3.68%
- inhibition [8]: 17.8%
- inhibition [9]: -0.46%
- inhibition [10]: -6.16%
- inhibition [11]: 0.58%
- inhibition [12]: 0.78%
- inhibition [13]: 1.08%
- inhibition [14]: 1.21%
- inhibition [15]: 1.09%
- inhibition [16]: 0.49%
- inhibition [17]: 1.07%
- inhibition [18]: 2.79%
- inhibition [19]: 2.18%
- inhibition [20]: 1.42%

Compound: COc1ccc(C2=C(N3CCc4ccccc43)C(=O)NC2=O)cc1
- inhibition [1]: 0.6%
- inhibition [2]: 0.96%
- inhibition [3]: 2.65%
- inhibition [4]: 1.87%
- inhibition [5]: 1.01%
- inhibition [6]: 2.72%
- inhibition [7]: 8.72%
- inhibition [8]: 8.49%
- inhibition [9]: 27.9%
- inhibition [10]: 20.3%
- inhibition [11]: -0.56%
- inhibition [12]: -0.21%
- inhibition [13]: 1.1%
- inhibition [14]: 0.12%
- inhibition [15]: 4.26%
- inhibition [16]: 3.53%
- inhibition [17]: 2.26%
- inhibition [18]: 3.24%
- inhibition [19]: 1.91%
- inhibition [20]: 3.41%

Compound: COc1cc(N2CCN(C(C)C)CC2)ccc1Nc1nc(Nc2ccc(F)cc2C(=O)NC[C@@H](O)CO)c2cc[nH]c2n1
- inhibition [1]: -3.58%
- inhibition [2]: -2.63%
- inhibition [3]: 0.2%
- inhibition [4]: -1.3%
- inhibition [5]: -2.3%
- inhibition [6]: -1.37%
- inhibition [7]: 9.59%
- inhibition [8]: 13%
- inhibition [9]: 5.2%
- inhibition [10]: 13.3%
- inhibition [11]: -0.84%
- inhibition [12]: 3.26%
- inhibition [13]: -0.21%
- inhibition [14]: -1.04%
- inhibition [15]: 2.19%
- inhibition [16]: 2.99%
- inhibition [17]: 3.14%
- inhibition [18]: 4.18%
- inhibition [19]: 1.29%
- inhibition [20]: 2.5%

Compound: CCc1ccc(Oc2nccc(-c3c(-c4ccc(F)cc4)ncn3C3CCNCC3)n2)cc1
- inhibition [1]: 2.02%
- inhibition [2]: 3.72%
- inhibition [3]: 2.05%
- inhibition [4]: 3.62%
- inhibition [5]: 2.08%
- inhibition [6]: 11.5%
- inhibition [7]: 3.46%
- inhibition [8]: 4.51%
- inhibition [9]: 6.57%
- inhibition [10]: 7.25%
- inhibition [11]: 10%
- inhibition [12]: 12%
- inhibition [13]: 0.41%
- inhibition [14]: 4.65%
- inhibition [15]: 2.63%
- inhibition [16]: 4.23%
- inhibition [17]: 3.19%
- inhibition [18]: 5.69%
- inhibition [19]: 1.57%
- inhibition [20]: 5.93%

Compound: CCC(=O)Nc1ccc(C)c(-c2ccc(C(=O)NCC3CC3)cc2)c1
- inhibition [1]: 0.29%
- inhibition [2]: 0.52%
- inhibition [3]: 2.4%
- inhibition [4]: 1.7%
- inhibition [5]: 0.86%
- inhibition [6]: 2.4%
- inhibition [7]: 4.21%
- inhibition [8]: 3.82%
- inhibition [9]: 8.7%
- inhibition [10]: 1.14%
- inhibition [11]: 0%
- inhibition [12]: 1.8%
- inhibition [13]: -0.7%
- inhibition [14]: 0.23%
- inhibition [15]: 0.17%
- inhibition [16]: -0.98%
- inhibition [17]: 1.96%
- inhibition [18]: 2.63%
- inhibition [19]: 0.91%
- inhibition [20]: 1.77%

Compound: NC(=O)c1ccc(Oc2nccc(-c3c(-c4ccc(F)cc4)ncn3C3CCNCC3)n2)cc1
- inhibition [1]: 1.54%
- inhibition [2]: 3.25%
- inhibition [3]: 2.45%
- inhibition [4]: 1.86%
- inhibition [5]: 3.04%
- inhibition [6]: 7.31%
- inhibition [7]: 4.21%
- inhibition [8]: 7.44%
- inhibition [9]: -1.91%
- inhibition [10]: 2.41%
- inhibition [11]: 5.74%
- inhibition [12]: 5.95%
- inhibition [13]: 1.2%
- inhibition [14]: 2.3%
- inhibition [15]: -2.57%
- inhibition [16]: -1.95%
- inhibition [17]: 3.42%
- inhibition [18]: 5.79%
- inhibition [19]: 3.21%
- inhibition [20]: 5.34%

Compound: COc1cc(Nc2ncc3c(C)nc(-c4cccc(Oc5ccccc5)c4)n3n2)cc(OC)c1OC
- inhibition [1]: 0.97%
- inhibition [2]: 1.22%
- inhibition [3]: 0.47%
- inhibition [4]: 1.85%
- inhibition [5]: 1.02%
- inhibition [6]: 1.43%
- inhibition [7]: 1.19%
- inhibition [8]: -5.44%
- inhibition [9]: -0.36%
- inhibition [10]: -5.43%
- inhibition [11]: 0.02%
- inhibition [12]: -0.11%
- inhibition [13]: 0.97%
- inhibition [14]: 1.86%
- inhibition [15]: 8.17%
- inhibition [16]: 7.74%
- inhibition [17]: 0.96%
- inhibition [18]: 2.98%
- inhibition [19]: 1.98%
- inhibition [20]: 3.01%

Compound: COc1ccc(-c2ccc3c(NC(=O)C4CC4)n[nH]c3n2)cc1
- inhibition [1]: -0.03%
- inhibition [2]: 0.55%
- inhibition [3]: 0.33%
- inhibition [4]: 0.37%
- inhibition [5]: 3.49%
- inhibition [6]: 0.37%
- inhibition [7]: 5.32%
- inhibition [8]: 9.55%
- inhibition [9]: 2.9%
- inhibition [10]: 10.4%
- inhibition [11]: 0.51%
- inhibition [12]: 3.19%
- inhibition [13]: -0.1%
- inhibition [14]: 0.25%
- inhibition [15]: 1.32%
- inhibition [16]: 2.82%
- inhibition [17]: 2.27%
- inhibition [18]: 2.9%
- inhibition [19]: 0.22%
- inhibition [20]: 0.21%

From ChEMBL document CHEMBL1961873, “Compounds: GSK PKIS; Assays: Nanosyn kinase panel” (2012)
